A selection: hits, their analogues and other compounds. The true share with any hit is near 14%.
Giardia FBPA inh – inhibitors of Giardia lamblia fructose-1,6-bisphosphate aldolase. AID 2451. purified Giardia FBPA. 290,000 tested, 0.71% active. Potency, µM (doses to about 59.6 µM), hits mostly inhibitors; note: nearly all actives have a fitted effect of over 55% in size
Target sequence (A8B2U2 whole entry, looked up): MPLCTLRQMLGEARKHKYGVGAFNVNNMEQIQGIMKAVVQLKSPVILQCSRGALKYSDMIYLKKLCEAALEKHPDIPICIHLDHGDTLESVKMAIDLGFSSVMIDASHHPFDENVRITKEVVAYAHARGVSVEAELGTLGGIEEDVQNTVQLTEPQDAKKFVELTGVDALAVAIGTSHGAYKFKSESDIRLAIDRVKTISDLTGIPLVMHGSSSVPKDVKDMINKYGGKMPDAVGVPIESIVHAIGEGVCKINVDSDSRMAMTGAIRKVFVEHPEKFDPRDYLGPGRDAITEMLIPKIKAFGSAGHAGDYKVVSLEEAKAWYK
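40 nM FBPA preincubated 10 min at RT with compound (up to 57.5 uM final), then substrate plus GAPDH/TPI/NAD/arsenate coupling and diaphorase/resazurin added. Fluorescence read after 20 min at RT, 525/598 nm.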
Pf growth 48h – inhibits P. falciparum growth in the first generation, 48 h | Potency, µM (titrated, usually from 28.7 µM), actives largely listed as inhibitors | 310,000 tested, 5.9% active | P. falciparum luciferase growth in erythrocytes, 48 h
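Erythrocytes infected with P. falciparum carrying an integrated firefly luciferase reporter (2% hematocrit, 0.1% parasitemia final) were exposed to compounds in RPMI 1640 with 0.5% Albumax at 37 C, 5% CO2. Growth inhibition was scored as reduced luminescence.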
HCMV inh – inhibitors of human cytomegalovirus; HFF cells, HCMV-luciferase reporter, 72 h; hits give low values; activity change, negative = inhibition, % at 57.5 µM; 410,000 tested, 4.5% active; in the data active = activity change below about -60%; inconclusive = no clear call, values can overlap the other calls; inactive = above about -39%
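Cell-based, HFFs, 1000 cells/well, 16 h 37C; cpds in DMSO + HCMV-luc, MOI 1 PFU/cell; 72 h 37C; OneGlo luminescence after 5 min RT; norm. to buffer vs Salinomycin 10uM.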
Pf growth 96h – inhibits malaria parasite growth, 96 h. AID 504834. Potency, µM (doses to about 28.7 µM), most hits filed as inhibitors. P. falciparum luciferase reporter growth, 96 h. 320,000 tested, 6.9% active
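P. falciparum expressing integrated firefly luciferase, in erythrocytes at 2% hematocrit, 0.05% parasitemia, incubated with compounds 96 h at 37 C, 5% CO2. Growth inhibition read as loss of luminescence; two-generation exposure targets delayed-death apicoplast inhibitors.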
Sm TGR block – blocks Schistosoma mansoni thioredoxin glutathione reductase | Q962Y6 | purified TGR, DTNB reduction, TNB absorbance 405 nm | Potency, µM (top dose mostly 114 µM), most hits filed as inhibitors | 360,000 tested, 3% active | AID 485364; note: nearly all actives have a fitted effect of over 60% in size
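TGR 20 nM + NADPH 100 uM (dispensed conc.), cpd preinc 15 min RT; start with NADPH (500 uM addition) then DTNB (15 mM addition). Kinetic TNB absorbance, 405 nm filter. Four-parameter Hill fit across titration.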
Large screens that a line does not name were inactive. Unless noted, calls come from the whole dose curve; as a rule, active = well fitted curve in the direction sought with a large enough effect; inconclusive = small, poorly fitted or top-dose-only effect, or another doubt; inactive = no such curve, though single readings can be large; an effect the other way counts as inactive or inconclusive.

CCOc1ccc(NC(=O)CC2C(=O)N(c3ccc(C)cc3)C(=O)N2CCC2=CCCCC2)cc1 (centres undefined)	none (no result: Giardia FBPA inh, Pf growth 48h, Pf growth 96h)
COC(=O)c1ccccc1NC(=O)Cn1nnc(-c2ccc(OC)cc2)n1	Pf growth 96h 0.59µM
O=C(Cc1ccccc1)N1O[C@H]2C=C[C@@H]1C2	none (no result: Giardia FBPA inh, Pf growth 48h, Pf growth 96h, Sm TGR block)
Cc1cc(C)cc(OCC(O)CN2CCC(CN3C(=O)c4cccc5cccc(c45)C3=O)CC2)c1 (centres undefined)	HCMV inh -101.4
Cc1ccc2nc(NC(=O)C3CCCN(S(=O)(=O)c4cccc5nsnc45)C3)sc2c1 (centres undefined)	Pf growth 48h 10.4µM, Pf growth 96h inconclusive
CCc1ccc(O)c(C(=O)c2cnc3cc(-c4ccc(C)cc4)nn3c2)c1	none (no result: Giardia FBPA inh, Pf growth 48h, Pf growth 96h)
COc1cc(C(=O)Nc2ccc3nc(N4CCN(C)CC4)cc(C)c3c2)cc(OC)c1OC	Pf growth 48h 0.329µM
COc1ccc(CNC(=O)CS(=O)Cc2nc(-c3ccccc3C)oc2C)cc1 (centres undefined)	Sm TGR block inconclusive (no result: Pf growth 48h)
O=C(O)CC/C(=N\Nc1ccc([N+](=O)[O-])cc1S(=O)(=O)N1CCOCC1)c1cccs1	Pf growth 48h inconclusive, Pf growth 96h inconclusive, Sm TGR block 40µM
O=C(C1=C[C@H](C2CCCCC2)C[C@H](OCCCCO)O1)N1CCN(Cc2ccc3c(c2)OCO3)CC1	Pf growth 48h 12µM, Pf growth 96h 5.9µM (no result: HCMV inh)
COc1cccc(C(=O)Nc2ccc3c(cc2=O)[C@@H](NC(C)=O)CCc2cc(OC)c(OC)c(OC)c2-3)c1	Pf growth 48h 8.28µM, Pf growth 96h inconclusive (no result: HCMV inh)
Cc1ccc(CNCc2ccccc2Cl)s1	none (no result: Giardia FBPA inh, Pf growth 48h, Pf growth 96h)
Cc1ccc(NC(=O)N2CCCC2C(=O)NCc2ccccc2Cl)cc1 (centres undefined)	Pf growth 96h 2.6µM
COc1ccc(NC(=O)c2ccc(C(=O)c3ccccc3)o2)cc1	Pf growth 48h 7.4µM
CC(C)Cc1nc2oc3c(Cl)ncnc3c2c2c1CCC2	HCMV inh -96
Cc1nc(SCc2ccc(C#N)cc2)n[nH]1	Pf growth 96h 13.1µM
COc1cccc(-c2nccc(NCc3ccc(OC)cc3OC)n2)c1	none (no result: Pf growth 48h, HCMV inh, Pf growth 96h, Sm TGR block)
O=C(NCc1cccs1)C(=O)c1cn(CC(=O)N2CCOCC2)c2ccccc12	HCMV inh -96
NC(=O)c1c(NC(=O)c2ccc([N+](=O)[O-])o2)sc2c1CCCC2	none
CCN(C(=O)CCS(=O)(=O)c1ccc2c(c1)CCN2C(C)=O)c1cccc(C(F)(F)F)c1	none (no result: Giardia FBPA inh, Pf growth 48h, Pf growth 96h)
O=C(c1cc([N+](=O)[O-])ccc1Cl)N1CCN(c2ccc([N+](=O)[O-])cc2)CC1	HCMV inh inconclusive
Cc1cc(=O)c2ccccc2[nH]1	none
CCc1nnc(NC(=O)c2ccc(Cl)nc2)s1	Giardia FBPA inh inconclusive
O=[N+]([O-])c1ccc(C[n+]2cccc(O)c2)cc1	none (no result: Giardia FBPA inh)
COC(CNC(=O)c1ccc2c(c1)ncn2C1CCCCCC1)OC	Pf growth 96h inconclusive
CN(Cc1ccccn1)C(=O)C1CCC(=O)N(CCc2ccc(Cl)cc2)C1 (centres undefined)	none (no result: Giardia FBPA inh)
CCO[C@@H]1OC(C(=O)N2CCN(Cc3ccccc3)CC2)=C[C@H](c2coc3ccccc3c2=O)[C@H]1CCCO	Pf growth 48h inconclusive, Pf growth 96h 5.2µM
Cc1cc(N(CCO)CCO)ccc1C(c1ccc(N(CCO)CCO)cc1C)c1ccccc1Cl	Pf growth 48h inconclusive, Pf growth 96h inconclusive
C#CCOCCOCCOCCNc1nc(N2CCN(C(=O)Cn3cc(CCO)nn3)CC2)nc(N2CCN(C(=O)[C@H]([C@@H](C)O)n3cc(CCCCN)nn3)CC2)n1	none
COc1ccc(C2CC(c3ccc4ccccc4c3)=NN2C(=O)CSc2ncccn2)cc1 (centres undefined)	Pf growth 48h inconclusive, Pf growth 96h 10µM
Cc1cccc2cc(CN(CC3CCCO3)C(=O)NC3CCCCC3)c(=O)[nH]c12 (centres undefined)	Pf growth 48h inconclusive (no result: Pf growth 96h)
CC(=O)Nc1ccc(N(C(=O)c2ccco2)C(C(=O)NC2CCCCC2)c2ccccc2)cc1 (centres undefined)	Pf growth 48h inconclusive, HCMV inh -64
CCOC(=O)C1=C(c2ccccc2)OC(N)=C(C#N)C1c1ccc(Br)s1 (centres undefined)	Sm TGR block 40µM
Cc1ccc(CNC(=O)CS(=O)Cc2nc(-c3cccs3)oc2C)cc1 (centres undefined)	Sm TGR block 25µM (no result: Pf growth 48h)
CCc1nnc(NC(=O)c2nc(SCc3ccc(F)cc3)ncc2Cl)s1	none (no result: Giardia FBPA inh, Pf growth 48h, Pf growth 96h)
CCCCOc1ccc(C(=O)OCC(=O)NC2CCCC2)cc1	HCMV inh -99.7
C=CCn1c(Cc2c[nH]c3ccccc23)n[nH]c1=S	Pf growth 48h 13µM
Cc1ccc(C(=O)NCC(C)(C)O)cc1	Pf growth 48h inconclusive, Pf growth 96h inconclusive
CCCN1CCc2c(sc(NC(=O)c3ccc(S(=O)(=O)N4CCN(C(=O)OCC)CC4)cc3)c2C(N)=O)C1	Pf growth 48h 10µM, Pf growth 96h inconclusive
CCCOc1ccc(NC(=O)c2cc3cc(C)ccc3[nH]2)cc1	Pf growth 96h 12µM
Cc1nc(/N=C(\N)NC(=O)N2c3ccccc3Sc3ccccc32)nc2ccccc12	Pf growth 48h inconclusive, Pf growth 96h inconclusive
CN1c2ccccc2N(C)C1c1ccc2c(c1)OCO2	Pf growth 48h 4.7µM
Cc1ccc(-c2c(C3C4C=CCC(C)C4C(=O)N3Cc3ccccc3)ccc3ccccc23)cc1 (centres undefined)	none (no result: Pf growth 48h, HCMV inh, Pf growth 96h, Sm TGR block)
COc1ccc(CCN2C(=O)c3[nH]nc(-c4ccccc4O)c3C2c2cccc(OC)c2)cc1 (centres undefined)	HCMV inh -71 (no result: Giardia FBPA inh, Pf growth 48h, Pf growth 96h)
CC(=O)Nc1ccc(N(C(=O)c2ccco2)C(C(=O)NC2CCCC2)c2cccs2)cc1 (centres undefined)	Pf growth 48h inconclusive, Pf growth 96h inconclusive
